Experiment [1] concerns the target T1, Muscle, skeletal receptor tyrosine-protein kinase (Homo sapiens) (UniProt O15146).
T1 sequence (whole entry): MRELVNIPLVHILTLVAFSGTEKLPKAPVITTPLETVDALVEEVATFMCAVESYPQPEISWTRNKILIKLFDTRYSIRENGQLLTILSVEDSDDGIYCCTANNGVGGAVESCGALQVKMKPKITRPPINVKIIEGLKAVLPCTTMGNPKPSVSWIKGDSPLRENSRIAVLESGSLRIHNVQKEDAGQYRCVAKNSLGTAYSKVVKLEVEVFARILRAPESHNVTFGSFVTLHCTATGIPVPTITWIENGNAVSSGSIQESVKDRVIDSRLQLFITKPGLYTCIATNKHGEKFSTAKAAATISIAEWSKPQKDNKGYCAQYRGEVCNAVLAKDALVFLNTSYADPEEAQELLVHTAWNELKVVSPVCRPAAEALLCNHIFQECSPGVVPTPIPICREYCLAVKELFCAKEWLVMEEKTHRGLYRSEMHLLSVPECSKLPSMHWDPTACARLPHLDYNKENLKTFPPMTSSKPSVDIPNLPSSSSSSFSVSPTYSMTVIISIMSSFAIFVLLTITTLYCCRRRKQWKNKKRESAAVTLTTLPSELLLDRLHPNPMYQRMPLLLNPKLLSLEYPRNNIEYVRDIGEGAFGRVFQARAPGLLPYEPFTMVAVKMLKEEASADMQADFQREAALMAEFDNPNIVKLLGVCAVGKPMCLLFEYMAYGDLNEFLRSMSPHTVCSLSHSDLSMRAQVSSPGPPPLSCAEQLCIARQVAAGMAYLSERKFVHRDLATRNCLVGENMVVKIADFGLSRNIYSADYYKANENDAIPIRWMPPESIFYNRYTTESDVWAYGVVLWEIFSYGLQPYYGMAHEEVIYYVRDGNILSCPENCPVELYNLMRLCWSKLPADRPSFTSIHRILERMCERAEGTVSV
The conditions noted are these: at 1 µM.

Experiment [2] has as its target T1, Muscle, skeletal receptor tyrosine-protein kinase (Homo sapiens). The conditions noted are these: at 10 µM.
The target in experiment [3] is T2, Serine/threonine-protein kinase Nek11 (Homo sapiens) (UniProt Q8NG66).
T2 sequence (whole entry): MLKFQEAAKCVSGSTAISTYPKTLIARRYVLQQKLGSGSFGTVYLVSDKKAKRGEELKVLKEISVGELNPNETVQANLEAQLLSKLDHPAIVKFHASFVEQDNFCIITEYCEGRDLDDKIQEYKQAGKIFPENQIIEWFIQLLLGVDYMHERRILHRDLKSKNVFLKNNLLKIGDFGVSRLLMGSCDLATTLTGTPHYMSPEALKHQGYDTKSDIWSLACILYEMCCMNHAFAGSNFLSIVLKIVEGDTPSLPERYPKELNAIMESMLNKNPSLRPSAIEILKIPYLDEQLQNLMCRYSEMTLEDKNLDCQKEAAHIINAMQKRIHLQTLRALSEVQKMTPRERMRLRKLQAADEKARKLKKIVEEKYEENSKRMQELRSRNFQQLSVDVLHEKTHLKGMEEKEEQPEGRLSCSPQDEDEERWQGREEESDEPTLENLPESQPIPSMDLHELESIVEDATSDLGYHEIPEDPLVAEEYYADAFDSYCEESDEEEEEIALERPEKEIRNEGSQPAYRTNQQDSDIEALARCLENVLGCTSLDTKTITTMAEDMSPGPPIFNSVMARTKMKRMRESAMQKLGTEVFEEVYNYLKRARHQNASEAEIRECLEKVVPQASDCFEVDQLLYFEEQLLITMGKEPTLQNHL
The conditions noted are these: at 1 µM.

For experiment [4], the target named is T2, Serine/threonine-protein kinase Nek11 (Homo sapiens). The conditions noted are these: at 10 µM.
The target of experiment [5] is T3, Serine/threonine-protein kinase Nek2 (Homo sapiens) (UniProt P51955).
T3 sequence (whole entry): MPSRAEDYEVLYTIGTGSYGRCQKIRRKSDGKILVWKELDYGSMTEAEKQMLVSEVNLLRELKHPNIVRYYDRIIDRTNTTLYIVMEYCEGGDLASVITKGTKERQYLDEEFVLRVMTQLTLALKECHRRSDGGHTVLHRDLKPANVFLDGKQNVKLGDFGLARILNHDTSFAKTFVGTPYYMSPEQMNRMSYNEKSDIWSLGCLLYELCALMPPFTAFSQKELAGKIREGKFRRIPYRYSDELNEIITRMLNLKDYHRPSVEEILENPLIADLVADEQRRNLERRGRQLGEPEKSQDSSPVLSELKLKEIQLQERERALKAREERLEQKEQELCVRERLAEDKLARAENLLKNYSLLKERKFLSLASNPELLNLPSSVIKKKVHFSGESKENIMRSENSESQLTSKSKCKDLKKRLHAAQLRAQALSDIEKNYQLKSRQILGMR
Conditions: at 1 µM.

The target in experiment [6] is T3, Serine/threonine-protein kinase Nek2 (Homo sapiens). Conditions: at 10 µM.
Experiment [7] deals with T4, Serine/threonine-protein kinase Nek3 (Homo sapiens) (UniProt P51956).
T4 sequence (whole entry): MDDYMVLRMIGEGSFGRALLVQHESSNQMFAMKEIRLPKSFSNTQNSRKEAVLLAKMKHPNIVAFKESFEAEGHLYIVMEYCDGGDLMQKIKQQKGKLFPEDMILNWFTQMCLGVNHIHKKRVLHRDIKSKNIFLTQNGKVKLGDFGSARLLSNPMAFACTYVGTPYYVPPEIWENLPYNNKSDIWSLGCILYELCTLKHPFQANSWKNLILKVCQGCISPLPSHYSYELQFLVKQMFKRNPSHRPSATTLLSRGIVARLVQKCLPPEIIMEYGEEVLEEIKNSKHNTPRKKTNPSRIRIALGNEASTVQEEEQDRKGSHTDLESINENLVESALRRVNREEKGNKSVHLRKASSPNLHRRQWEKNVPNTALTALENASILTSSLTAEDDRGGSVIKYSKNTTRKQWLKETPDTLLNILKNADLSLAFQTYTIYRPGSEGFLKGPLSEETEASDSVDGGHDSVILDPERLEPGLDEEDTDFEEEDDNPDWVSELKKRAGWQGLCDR
The conditions noted are these: at 1 µM.

Experiment [8] concerns the target T4, Serine/threonine-protein kinase Nek3 (Homo sapiens). Conditions: at 10 µM.
In experiment [9] the target is Serine/threonine-protein kinase tousled-like 2 (Homo sapiens) (UniProt Q86UE8). The conditions noted are these: at 1 µM.
Experiment [10] has the same target. The conditions noted are these: at 10 µM.
Experiment [11] deals with T5, Testis-specific serine/threonine-protein kinase 1 (Homo sapiens) (UniProt Q9BXA7).
T5 sequence (whole entry): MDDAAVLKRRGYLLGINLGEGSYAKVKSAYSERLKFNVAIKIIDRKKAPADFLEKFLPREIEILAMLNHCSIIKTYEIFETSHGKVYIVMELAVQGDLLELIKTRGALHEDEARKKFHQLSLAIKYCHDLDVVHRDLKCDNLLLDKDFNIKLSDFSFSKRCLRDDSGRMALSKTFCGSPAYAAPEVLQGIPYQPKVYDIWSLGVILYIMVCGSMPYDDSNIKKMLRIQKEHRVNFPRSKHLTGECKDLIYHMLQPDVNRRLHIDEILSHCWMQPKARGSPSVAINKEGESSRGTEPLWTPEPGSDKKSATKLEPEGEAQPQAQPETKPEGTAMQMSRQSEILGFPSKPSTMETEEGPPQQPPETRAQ
The conditions noted are these: at 1 µM.

Experiment [12] addresses T5, Testis-specific serine/threonine-protein kinase 1 (Homo sapiens). Conditions: at 10 µM.
In experiment [13] the target is T6, Testis-specific serine/threonine-protein kinase 2 (Homo sapiens) (UniProt Q96PF2).
T6 sequence (whole entry): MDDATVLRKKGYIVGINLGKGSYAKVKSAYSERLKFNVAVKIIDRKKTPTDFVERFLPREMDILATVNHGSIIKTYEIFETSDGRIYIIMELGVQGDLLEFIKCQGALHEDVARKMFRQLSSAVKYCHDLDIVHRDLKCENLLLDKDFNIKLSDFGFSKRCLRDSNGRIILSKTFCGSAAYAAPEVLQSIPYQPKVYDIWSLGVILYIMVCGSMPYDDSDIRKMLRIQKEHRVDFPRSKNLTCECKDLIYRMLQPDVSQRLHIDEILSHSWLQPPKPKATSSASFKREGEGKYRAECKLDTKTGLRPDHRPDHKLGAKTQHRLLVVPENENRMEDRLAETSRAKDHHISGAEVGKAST
The conditions noted are these: at 10 µM.

The target of experiment [14] is T7, Tyrosine-protein kinase Tec (Homo sapiens) (UniProt P42680).
T7 sequence (whole entry): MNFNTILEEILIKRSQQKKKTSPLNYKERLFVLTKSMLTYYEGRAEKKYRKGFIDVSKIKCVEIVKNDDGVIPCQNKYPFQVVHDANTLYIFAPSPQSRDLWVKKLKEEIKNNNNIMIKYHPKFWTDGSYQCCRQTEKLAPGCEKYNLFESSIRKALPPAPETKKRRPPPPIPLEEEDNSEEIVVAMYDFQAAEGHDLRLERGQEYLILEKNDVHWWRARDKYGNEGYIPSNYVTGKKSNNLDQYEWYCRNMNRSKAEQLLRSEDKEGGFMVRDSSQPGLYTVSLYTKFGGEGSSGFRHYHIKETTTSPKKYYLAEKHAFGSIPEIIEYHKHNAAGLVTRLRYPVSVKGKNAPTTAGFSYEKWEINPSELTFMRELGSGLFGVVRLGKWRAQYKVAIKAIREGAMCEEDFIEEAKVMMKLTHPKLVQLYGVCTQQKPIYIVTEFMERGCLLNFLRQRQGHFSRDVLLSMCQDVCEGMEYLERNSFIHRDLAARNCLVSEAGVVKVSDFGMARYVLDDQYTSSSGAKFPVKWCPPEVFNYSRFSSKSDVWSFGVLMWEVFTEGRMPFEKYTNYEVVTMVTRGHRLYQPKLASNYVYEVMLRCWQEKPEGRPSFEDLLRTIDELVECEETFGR
The conditions noted are these: at 1 µM.

Experiment [15] concerns the target T7, Tyrosine-protein kinase Tec (Homo sapiens). The conditions noted are these: at 10 µM.
Experiment [16] has as its target Angiopoietin-1 receptor (Homo sapiens) (UniProt Q02763). Conditions: at 1 µM.
Experiment [17] has the same target. The conditions noted are these: at 10 µM.
Experiment [18] concerns the target High affinity nerve growth factor receptor (Homo sapiens) (UniProt P04629). The conditions noted are these: at 1 µM.
The target is the same in experiment [19]. The conditions noted are these: at 10 µM.
Experiment [20] deals with BDNF/NT-3 growth factors receptor (Homo sapiens) (UniProt Q16620). The conditions noted are these: at 1 µM.

The structures appear in SMILES notation.

Residual activity data for four molecules are collected here from ChEMBL document CHEMBL2218924, “A broad activity screen in support of a chemogenomic map for kinase signalling research and drug discovery” (Biochem J, 2013).

High affinity nerve growth factor receptor (Homo sapiens), sequence (P04629 33-796 limits assumed): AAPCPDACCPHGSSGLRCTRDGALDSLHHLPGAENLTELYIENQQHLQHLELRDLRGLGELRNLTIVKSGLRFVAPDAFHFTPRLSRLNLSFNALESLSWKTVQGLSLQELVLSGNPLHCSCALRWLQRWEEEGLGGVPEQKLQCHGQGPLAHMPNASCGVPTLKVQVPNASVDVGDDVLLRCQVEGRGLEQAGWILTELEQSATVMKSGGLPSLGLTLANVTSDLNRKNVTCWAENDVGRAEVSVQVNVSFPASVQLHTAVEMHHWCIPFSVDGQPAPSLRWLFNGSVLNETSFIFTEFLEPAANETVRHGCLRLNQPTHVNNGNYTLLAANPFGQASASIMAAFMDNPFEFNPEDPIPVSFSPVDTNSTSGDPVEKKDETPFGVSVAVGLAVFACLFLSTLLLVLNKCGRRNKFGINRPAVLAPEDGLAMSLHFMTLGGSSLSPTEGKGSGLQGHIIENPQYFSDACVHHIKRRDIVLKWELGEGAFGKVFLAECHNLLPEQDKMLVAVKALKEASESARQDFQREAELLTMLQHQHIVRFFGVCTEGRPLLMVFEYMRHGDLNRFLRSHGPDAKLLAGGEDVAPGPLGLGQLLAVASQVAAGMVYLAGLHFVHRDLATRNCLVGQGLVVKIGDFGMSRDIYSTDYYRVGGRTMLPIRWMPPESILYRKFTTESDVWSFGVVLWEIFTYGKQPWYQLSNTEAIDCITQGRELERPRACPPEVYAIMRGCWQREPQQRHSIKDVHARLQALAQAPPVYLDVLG
Serine/threonine-protein kinase tousled-like 2 (Homo sapiens), sequence (Q86UE8 whole entry, looked up): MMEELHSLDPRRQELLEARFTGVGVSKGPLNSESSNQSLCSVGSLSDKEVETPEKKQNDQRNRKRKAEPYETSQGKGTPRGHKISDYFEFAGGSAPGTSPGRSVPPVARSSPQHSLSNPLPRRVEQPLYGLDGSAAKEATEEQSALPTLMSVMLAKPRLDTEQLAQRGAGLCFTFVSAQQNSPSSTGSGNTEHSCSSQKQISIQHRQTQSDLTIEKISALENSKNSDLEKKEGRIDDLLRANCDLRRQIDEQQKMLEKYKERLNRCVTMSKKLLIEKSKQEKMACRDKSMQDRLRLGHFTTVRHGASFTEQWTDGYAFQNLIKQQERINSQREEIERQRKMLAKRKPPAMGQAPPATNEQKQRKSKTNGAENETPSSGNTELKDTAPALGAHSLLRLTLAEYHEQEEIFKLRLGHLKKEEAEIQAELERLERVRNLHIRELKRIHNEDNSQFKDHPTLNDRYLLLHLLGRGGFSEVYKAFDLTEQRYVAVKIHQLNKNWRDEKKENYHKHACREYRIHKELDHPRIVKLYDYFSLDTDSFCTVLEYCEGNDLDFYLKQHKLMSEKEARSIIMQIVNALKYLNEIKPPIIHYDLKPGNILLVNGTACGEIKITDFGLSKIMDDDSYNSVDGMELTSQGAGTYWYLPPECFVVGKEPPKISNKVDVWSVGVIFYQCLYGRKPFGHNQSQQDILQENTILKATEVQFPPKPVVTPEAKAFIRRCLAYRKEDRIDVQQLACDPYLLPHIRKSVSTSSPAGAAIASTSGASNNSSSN
BDNF/NT-3 growth factors receptor (Homo sapiens), sequence (Q16620 32-822 limits assumed): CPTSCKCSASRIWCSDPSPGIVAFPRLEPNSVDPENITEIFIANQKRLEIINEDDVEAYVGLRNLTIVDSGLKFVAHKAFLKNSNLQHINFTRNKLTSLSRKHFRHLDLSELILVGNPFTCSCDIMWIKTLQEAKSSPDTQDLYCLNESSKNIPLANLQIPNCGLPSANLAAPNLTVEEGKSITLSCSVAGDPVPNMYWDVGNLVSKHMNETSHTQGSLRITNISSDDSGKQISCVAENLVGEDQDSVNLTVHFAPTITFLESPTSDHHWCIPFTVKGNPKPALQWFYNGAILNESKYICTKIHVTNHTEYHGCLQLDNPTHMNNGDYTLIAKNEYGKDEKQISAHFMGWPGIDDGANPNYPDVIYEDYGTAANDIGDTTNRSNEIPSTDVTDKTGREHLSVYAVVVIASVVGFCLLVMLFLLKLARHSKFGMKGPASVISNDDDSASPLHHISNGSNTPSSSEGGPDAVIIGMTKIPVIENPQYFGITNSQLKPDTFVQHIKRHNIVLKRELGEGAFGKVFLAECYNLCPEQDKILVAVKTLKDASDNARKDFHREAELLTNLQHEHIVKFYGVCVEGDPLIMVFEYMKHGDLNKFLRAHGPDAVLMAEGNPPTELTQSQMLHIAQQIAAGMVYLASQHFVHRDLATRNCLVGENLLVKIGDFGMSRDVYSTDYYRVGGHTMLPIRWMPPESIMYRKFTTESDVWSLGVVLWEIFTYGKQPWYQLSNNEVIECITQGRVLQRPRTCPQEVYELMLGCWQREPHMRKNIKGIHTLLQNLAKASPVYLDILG
Angiopoietin-1 receptor (Homo sapiens), sequence (Q02763 whole entry): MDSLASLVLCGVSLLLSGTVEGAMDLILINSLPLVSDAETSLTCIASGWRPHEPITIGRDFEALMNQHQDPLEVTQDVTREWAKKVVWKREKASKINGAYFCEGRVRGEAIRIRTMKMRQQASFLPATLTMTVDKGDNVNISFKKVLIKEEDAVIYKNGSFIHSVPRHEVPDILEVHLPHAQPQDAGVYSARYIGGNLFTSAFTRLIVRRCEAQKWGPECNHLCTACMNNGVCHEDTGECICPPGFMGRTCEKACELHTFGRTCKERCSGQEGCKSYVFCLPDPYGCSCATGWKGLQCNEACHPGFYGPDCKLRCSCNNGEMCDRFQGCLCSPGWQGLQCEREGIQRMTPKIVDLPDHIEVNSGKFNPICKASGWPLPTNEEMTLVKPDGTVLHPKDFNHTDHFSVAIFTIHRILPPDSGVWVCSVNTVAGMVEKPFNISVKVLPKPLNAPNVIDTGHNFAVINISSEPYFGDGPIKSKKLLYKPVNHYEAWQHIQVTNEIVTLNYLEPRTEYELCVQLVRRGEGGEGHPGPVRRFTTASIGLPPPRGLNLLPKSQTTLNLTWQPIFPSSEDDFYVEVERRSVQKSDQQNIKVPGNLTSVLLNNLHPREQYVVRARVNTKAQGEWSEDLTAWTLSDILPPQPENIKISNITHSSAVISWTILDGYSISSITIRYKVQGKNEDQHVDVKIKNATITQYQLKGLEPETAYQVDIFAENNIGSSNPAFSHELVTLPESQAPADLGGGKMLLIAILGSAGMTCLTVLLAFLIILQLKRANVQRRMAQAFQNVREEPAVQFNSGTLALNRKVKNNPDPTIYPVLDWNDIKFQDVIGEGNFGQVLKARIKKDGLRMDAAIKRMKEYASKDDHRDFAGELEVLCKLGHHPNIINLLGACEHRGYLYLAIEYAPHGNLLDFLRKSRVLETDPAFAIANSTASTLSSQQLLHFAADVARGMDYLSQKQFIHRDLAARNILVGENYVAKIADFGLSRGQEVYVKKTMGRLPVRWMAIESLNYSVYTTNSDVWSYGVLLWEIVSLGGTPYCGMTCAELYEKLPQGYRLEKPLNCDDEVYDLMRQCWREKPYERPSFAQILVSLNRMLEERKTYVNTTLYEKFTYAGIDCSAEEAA

Broadly, the residual activity is the signal under treatment as a percentage of the control signal. For `O=C(Nc1cccc(Nc2nccc(Nc3cccc(C(F)(F)F)c3)n2)c1)C1CC1`, the residual activity in [1] stood at 88%; in experiment [2], 3%; in [3], 90%; in experiment [4], 80%; in [5] it was 94%; in experiment [6], 101%. Besides, the residual activity was 88% in experiment [7]; 33% in experiment [8]; 109% in experiment [9]; 93% in experiment [10]; 94% in [11]; 64% in experiment [12]. Further, the residual activity came to 78% in experiment [13]; 78% in [14]; 9% in [15]; 136% in experiment [16]; 70% in experiment [17]; 18% in experiment [18]. The residual activity in experiment [19] came out at 1%; in [20], 44%.

Turning to `Oc1ccc(Nc2nc(-c3ccc(Cl)cc3)cs2)cc1`, the residual activity was determined as 112% in [1]; 91% in experiment [2]; 72% in experiment [3]; 40% in [4]; 116% in experiment [5]; 97% in experiment [6]. The residual activity in experiment [7] stood at 106%; in [8], 111%; in experiment [9], 104%; in experiment [10], 103%; in experiment [11], 110%; in experiment [12], 87%. Also, the residual activity came to 105% in experiment [13]; 100% in experiment [14]; 78% in experiment [15]; 113% in [16]; 131% in experiment [17]; 108% in experiment [18]. Besides, the residual activity in experiment [19] is 64%; in [20], 74%.

Consider `CC(C)n1cnc2/c(=N/c3cccc(Cl)c3)nc(NCCO)[nH]c21`, for which the residual activity in [1] is 75%; in [2] it was 35%; in [3], 43%; in experiment [4] it was 58%; in experiment [5], 85%; in experiment [6], 64%. Moreover, the residual activity in experiment [7] worked out at 76%; in experiment [8], 68%; in experiment [9] it was 82%; in experiment [10], 68%; in experiment [11] it was 94%; in [12], 60%. In addition, the residual activity is 81% in experiment [13]; 71% in experiment [14]; 31% in [15]; 91% in experiment [16]; 89% in experiment [17]; 24% in [18]. In addition, the residual activity amounted to 1% in [19] and 8% in experiment [20].

For the molecule `CCN(CC)CCCCN1c2ccccc2Oc2ccc(Cl)cc21`, the residual activity in experiment [1] is 129%; in [2] it was 97%; in experiment [3] it was 80%; in [4] it was 113%; in [5] it was 85%; in experiment [6], 112%. The residual activity in experiment [7] turned out to be 110%; in [8], 111%; in [9], 111%; in experiment [10], 91%; in [11] it was 105%; in [12] it was 102%. Besides, the residual activity was 98% in experiment [13]; 92% in experiment [14]; 78% in experiment [15]; 105% in experiment [16]; 71% in experiment [17]; 90% in [18]. Further, the residual activity in experiment [19] turned out to be 101%; in [20] it was 107%.
